Results reported in ChEMBL document CHEMBL3988442, “University of Dundee, Small-Polar-MMV Screening Library” (2021).
Among all 48,000 compounds or so, about 13,000 (27%) showed an effect of 50% or more. Some of the results follow.

What follows are compounds tested on Wolbachia pipientis (assay: Anti-Wolbachia Cell-Based Screen). Settings: 5 µM.
Assay type: functional
Set-up: scale not given: in the data most compounds retested in dose-response had high values
With `CN(C)c1cc2c(nn1)CCN(C(=O)c1cc3c(s1)CCCC3)C2` the “Percent Effect” value was 1.352%. With `O=S(=O)(c1ccccc1)N1CCCN(CCCn2ccnc2)CC1` the “Percent Effect” value was 1.416%. In the case of `Cc1ccc(NC2CCN(C(=O)CCc3ccco3)CC2)nn1`, the “Percent Effect” value is reported as -2.742%. `Cc1noc(C)c1CSCc1csc(CS(C)(=O)=O)n1` was tested, and the “Percent Effect” value was 94.77%. `O=C(O)C(F)(F)F.O=C1N(Cc2ccncc2)CCC12CCCN(c1ncc(F)cn1)C2` (stereo not drawn) was tested, and the “Percent Effect” value was 97.96%. `CC(C)Sc1ccc(C(C)Nc2nc3c(cnn3C)c(=O)[nH]2)cc1` (stereo not drawn) was tested, and the “Percent Effect” value was -4.166%. With `Cl.NCCC(=O)Nc1ccc(-c2ccccc2)cc1` the “Percent Effect” value was 116.3%. With `Cc1cnn(C2CCCN(C(=O)c3ccnc(N(C)C)c3)C2)c1` (stereo not drawn) the “Percent Effect” value was 7.39%. For `CC(C)CN1CCN(S(=O)(=O)c2cn(C)cn2)Cc2cccnc21.O=C(O)C(F)(F)F.O=C(O)C(F)(F)F`, the “Percent Effect” value was -3.796%. For `O=C(CCC(=O)Nc1ccccc1)NCC(=O)c1ccc(F)cc1F`, the “Percent Effect” value was -8.283%. `O=c1c(-c2ccnc(NC3CCCCC3)n2)cnc2sc(Cl)cn12` was tested, and the “Percent Effect” value was 123.9%. In the case of `Cn1c(Cn2ccnc2)nnc1C1CCCN(c2ncccn2)C1` (stereo not drawn), the “Percent Effect” value is reported as 5.27%. In the case of `COCc1cnc2n1CCN(C(=O)c1cnc3ccccc3c1)C2C` (stereo not drawn), the “Percent Effect” value is reported as -17.18%. With `COc1cc(C2(C(=O)N3CCN(CC(C)O)CC3)CC2)ccc1C` (stereo not drawn) the “Percent Effect” value was 6.894%. For `CCC(CC)c1cc(CNC(=O)N2CCCN(C(C)=O)CC2)on1`, the “Percent Effect” value was -7.46%. In the case of `O=C(Nc1cccc(OCc2cccc(F)c2)c1)C1COCCO1` (stereo not drawn), the “Percent Effect” value is reported as -8.331%. With `CCc1noc(C(C)N(C)CC(=O)Nc2c(C)cccc2C)n1` (stereo not drawn) the “Percent Effect” value was -11.68%. `CN(C)CCOc1ccc(CNC(=O)c2cccc(Cl)c2Cl)cc1` was tested, and the “Percent Effect” value was 13.68%. For `Cn1ncc2c(=O)[nH]c(CN3CCCC3CC3CCCCC3)nc21` (stereo not drawn), the “Percent Effect” value was -0.1708%. In the case of `Cc1cc(C(=O)N2CCOC[C@H](Oc3cccnc3)C2)c(C(F)(F)F)o1`, the “Percent Effect” value is reported as 3.665%. In the case of `Cc1nn(C)c2ncc(S(=O)(=O)N3CCCC(C)CC3)cc12` (stereo not drawn), the “Percent Effect” value is reported as -7.374%. `CC(=O)N(Cc1ncc(C)o1)C1CCN(Cc2sc(C)nc2C)C1` (stereo not drawn) was tested, and the “Percent Effect” value was 115.4%. In the case of `CCN(C(=O)c1cc(C)nc2ccccc12)C1CC(=O)NC1=O` (stereo not drawn), the “Percent Effect” value is reported as 9.266%. `O=c1cc2c(nn1CN1CCN(c3cccc(Cl)c3)CC1)CCC2` was tested, and the “Percent Effect” value was -5.597%. `Cc1ccc(OCCC(=O)NCCCN2CCCC2=O)c(C)c1` was tested, and the “Percent Effect” value was -5.078%. With `CN(C)C1CCN(C(=O)c2ccnn2-c2ccc3ccccn23)CC1.O=C(O)C(F)(F)F` the “Percent Effect” value was 64.37%. `CC(=O)NCCc1cn(-c2cc(F)ccc2C)cn1` was tested, and the “Percent Effect” value was 0.929%. `CNc1cccc(C2CCCN(C(=O)c3cncs3)C2)n1` (stereo not drawn) was tested, and the “Percent Effect” value was 121.7%. In the case of `N#Cc1ccc(N2CCC3(CCC(=O)N3CCN3CCCC3)CC2)nc1.O=C(O)C(F)(F)F.O=C(O)C(F)(F)F`, the “Percent Effect” value is reported as 111.3%. For `CC1CCC(NS(=O)(=O)CC(=O)Nc2ccc(N3CCCC3)cn2)CC1` (stereo not drawn), the “Percent Effect” value was -1.172%. In the case of `Cc1nc(CN2C(=O)COC3(CCN(Cc4ccco4)CC3)C2C)cs1.O=C(O)C(F)(F)F` (stereo not drawn), the “Percent Effect” value is reported as -6.139%. `Cc1cccc(NC(=O)NC2CCN(C3CCOC3)CC2)c1` (stereo not drawn) was tested, and the “Percent Effect” value was -12.46%. With `Cc1[nH]ccc1C(=O)NCC1CC(=O)N(CCc2ccccc2)C1` (stereo not drawn) the “Percent Effect” value was 5.345%. `CC(=O)c1cccc(-c2nc3c([nH]2)CCNC3)c1F` was tested, and the “Percent Effect” value was -6.254%. With `Cc1cc(N2CCC(O)CC2)nc(C2CCCN2C)n1` (stereo not drawn) the “Percent Effect” value was 110.3%. `COc1ccc(CNCC(C)Oc2ccccn2)cc1Br.Cl` (stereo not drawn) was tested, and the “Percent Effect” value was 9.774%. `CC(C)(C)n1cc(CNC2CCN(C(=O)c3ccco3)CC2)cn1` was tested, and the “Percent Effect” value was -4.791%. For `NC(=O)c1cc(NC(=O)N2CCCCCC2)ccc1F`, the “Percent Effect” value was -15.41%. For `CCN(CC)C(CNC(=O)c1ccc(S(C)(=O)=O)cc1)c1ccco1` (stereo not drawn), the “Percent Effect” value was 12.65%. With `Cc1nc2c(c(NC(C)C)n1)CCN(C(=O)c1ccno1)CC2.O=C(O)C(F)(F)F` the “Percent Effect” value was -9.631%. With `O=C1CC(NS(=O)(=O)N2CCOCC2)CN1CCc1ccccc1` (stereo not drawn) the “Percent Effect” value was 3.785%. For `Cn1nnnc1SCCC(=O)NCC(C)(C)c1ccccc1F`, the “Percent Effect” value was -11.64%. With `Cc1cc(C[C@@H]2CCC[C@H]2NCc2ccccc2C)on1.O=C(O)CC(O)(CC(=O)O)C(=O)O` the “Percent Effect” value was 135%. For `Cn1ccnc1CN1CCC2(CC1)COC2.O=C(O)C(F)(F)F`, the “Percent Effect” value was 97.83%. With `CN(C)CCN(C)C[C@@H]1CN(Cc2cccc(O)c2)C[C@@H]1CO` the “Percent Effect” value was -1.662%. For `Cc1ncc2c(n1)CCCC2NC(=O)c1ccncc1` (stereo not drawn), the “Percent Effect” value was 4.921%. `O=C1CCN(C(=O)C2(c3ccc(F)cc3)CCOCC2)CCN1` was tested, and the “Percent Effect” value was 5.245%. `Cn1cc(C(=O)N2CCCC(c3ncc[nH]3)C2)cn1` (stereo not drawn) was tested, and the “Percent Effect” value was -9.118%. `CCCN1CCC(NC(=O)c2csc(C)c2-c2ccccc2)CC1` was tested, and the “Percent Effect” value was 2.697%. In the case of `O=C(O)C(F)(F)F.O=S(=O)(c1ccc(F)cc1)N1CC[C@H]2[C@H]1CCN2c1ncccn1`, the “Percent Effect” value is reported as 5.126%. For `Cn1c(C2CC2)nc2c1CCN(CCOc1ccc(C#N)cc1)C2`, the “Percent Effect” value was -1.848%. `O=C(COCCc1ccccc1)N1CCCC(n2cccn2)C1` (stereo not drawn) was tested, and the “Percent Effect” value was 5.674%. With `O=C1NCC2(CCCN(Cc3ccc(F)cc3)C2)Oc2ccccc21` (stereo not drawn) the “Percent Effect” value was 110.4%. For `COCC(C)(CCO)NC(=O)Nc1cccc(F)c1C` (stereo not drawn), the “Percent Effect” value was -3.176%. For `c1cnc2c(c1)nc1n2[C@@H](CNCc2nccs2)COC1`, the “Percent Effect” value was -1.802%. For `O=C(CCc1ccc(O)cc1)N1CCC(Cc2ccc(CO)cc2)C1` (stereo not drawn), the “Percent Effect” value was -11.56%. In the case of `CC(C)(C)C(=O)N1CCC(c2noc(C3CCC(=O)N3)n2)CC1` (stereo not drawn), the “Percent Effect” value is reported as 136.3%. In the case of `CCC1CCCN(S(=O)(=O)c2cnn(C)c2)C1` (stereo not drawn), the “Percent Effect” value is reported as 12.29%. For `CCc1ccc(CNC(=O)CCNc2ncccn2)s1`, the “Percent Effect” value was 5.252%. In the case of `Cc1[nH]ncc1CCCNC(=O)Nc1ccccc1`, the “Percent Effect” value is reported as -6.052%. In the case of `COc1cc2cc(C(=O)O)n(C)c2c(OC)c1OC`, the “Percent Effect” value is reported as -1.189%. With `CC(NC(=O)Nc1ccc(S(C)(=O)=O)cc1)c1ccc2c(c1)CC(=O)N2` (stereo not drawn) the “Percent Effect” value was 11.72%. With `CCOC(=O)C1(Cc2cccc(OC)c2)CCCN(Cc2ncc[nH]2)C1` (stereo not drawn) the “Percent Effect” value was 25.22%. For `Fc1cc(CN2CCOC3(CCOCC3)C2)ccc1Cl`, the “Percent Effect” value was 8.168%. With `CCc1cnc(C)nc1NCCN1CCC(O)CC1` the “Percent Effect” value was 8.36%. With `CN(C)CCN(C)S(=O)(=O)Cc1ccc(Br)cc1` the “Percent Effect” value was -1.249%. With `N#Cc1ccc(Oc2cc(F)c(CN3CCCC3)c(F)c2)nc1` the “Percent Effect” value was 28.32%. With `Cc1cc(-c2cnn(CCNC(=O)C3CCCO3)c2C2CC2)on1` (stereo not drawn) the “Percent Effect” value was -7.58%.
